Test results as given in PubChem BioAssay (EPA / NIEHS).
The source made the active and inactive calls. The calls were made as follows: active = hit-call score of the fitted dose curve at least 0.9, where 1 is the maximum; inactive = score below 0.9.

Read-out: Tissue Factor, F3 (gene 2152)
Test: BSK_LPS_TissueFactor: BioMAP Diversity Plus: LPS Assay for Tissue Factor Biomarker Activity (AID 2283084)
Conditions: primary human HUVEC with PBMC; actives raise or lower the signal
Procedure, shortened: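 Human umbilical vein endothelial cells co-cultured with peripheral blood mononuclear cells were dosed and stimulated with LPS. Cell-surface CD142 was quantified by ELISA at 24 h. Activity was fitted bidirectionally against DMSO baseline.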

Chain of Tumor necrosis factor (Homo sapiens) (P01375 whole entry, looked up): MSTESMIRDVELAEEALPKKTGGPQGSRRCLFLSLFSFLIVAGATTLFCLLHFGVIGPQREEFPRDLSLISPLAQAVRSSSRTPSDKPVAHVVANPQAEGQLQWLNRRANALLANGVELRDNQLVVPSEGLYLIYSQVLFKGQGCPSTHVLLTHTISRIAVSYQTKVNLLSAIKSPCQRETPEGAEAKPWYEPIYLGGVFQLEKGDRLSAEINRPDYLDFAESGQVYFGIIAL

| Compound | outcome | AC50 |
| --- | --- | --- |
| CCCCCCC(O)CCCCCCCCCCC(=O)OC (stereo not given) | inactive | – |
| CCC(C)=NO | inactive | – |
| Cc1cc(-n2nc3ccc(Cl)cc3n2)c(O)c(C(C)(C)C)c1 | inactive | – |
| Oc1cccc2ccccc12 | – | 6.27 µM (active) |
| CN(C)c1ccc(C(c2ccccc2)c2ccc(N(C)C)cc2)cc1 | inactive | – |
| CC[N+](CC)(CC(=O)Nc1c(C)cccc1C)Cc1ccccc1 (tested in a mixture with another compound) | inactive | – |

Read-out: Tumor necrosis factor (Homo sapiens) (UniProt P01375)
Test: BSK_LPS_TNFa: BioMAP Diversity Plus: LPS Assay for Tumour Necrosis Factor alpha (TNFa) Biomarker Activity (AID 2283085);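 as to AC50: TNFa protein level quantified by ELISA in the co-culture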
Conditions: primary human HUVEC with PBMC; actives raise or lower the signal
Procedure, shortened: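 HUVEC/PBMC co-culture, LPS-stimulated; 24 h post-dose; TNFa by ELISA; gain or loss of signal fitted bidirectionally vs DMSO baseline.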

| Compound | outcome | AC50 |
| --- | --- | --- |
| CCCCCCC(O)CCCCCCCCCCC(=O)OC (stereo not given) | inactive | – |
| CCC(C)=NO | inactive | – |
| Cc1cc(-n2nc3ccc(Cl)cc3n2)c(O)c(C(C)(C)C)c1 | inactive | – |
| Oc1cccc2ccccc12 | inactive | – |
| CN(C)c1ccc(C(c2ccccc2)c2ccc(N(C)C)cc2)cc1 | – | 1.6 µM (active) |
| CC[N+](CC)(CC(=O)Nc1c(C)cccc1C)Cc1ccccc1 (tested in a mixture with another compound) | inactive | – |

Read-out: Vascular cell adhesion molecule 1 (VCAM1), VCAM1 (gene 7412)
Test: BSK_LPS_VCAM1: BioMAP Diversity Plus: LPS Assay for Vascular cell adhesion molecule 1 (VCAM1) Biomarker Activity (AID 2283086)
Conditions: primary human HUVEC with PBMC; actives raise or lower the signal
Procedure, shortened: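 ELISA read-out of VCAM-1 at 24 h post-dosing in an LPS-driven HUVEC/PBMC primary human co-culture; gain or loss of signal fitted bidirectionally against DMSO baseline. Cytotoxicity tracked in parallel cultures by SRB total-protein staining.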

| Compound | outcome | AC50 |
| --- | --- | --- |
| CCCCCCC(O)CCCCCCCCCCC(=O)OC (stereo not given) | inactive | – |
| CCC(C)=NO | inactive | – |
| Cc1cc(-n2nc3ccc(Cl)cc3n2)c(O)c(C(C)(C)C)c1 | inactive | – |
| Oc1cccc2ccccc12 | inactive | – |
| CN(C)c1ccc(C(c2ccccc2)c2ccc(N(C)C)cc2)cc1 | – | 4.93 µM (active) |
| CC[N+](CC)(CC(=O)Nc1c(C)cccc1C)Cc1ccccc1 (tested in a mixture with another compound) | inactive | – |

Read-out: CD38, CD38 (gene 952)
Test: BSK_SAg_CD38: BioMAP Diversity Plus: SAg Assay for CD38 Biomarker Activity (AID 2283087)
Conditions: primary human HUVEC with PBMC; actives raise or lower the signal
Procedure, shortened: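 Measures CD38 on a human endothelial/PBMC co-culture driven by SEB and TSST-1, 24 h after compound exposure, using ELISA with fluorescence detection; DMSO defines baseline for bidirectional curve fitting.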

| Compound | outcome | AC50 |
| --- | --- | --- |
| CCCCCCC(O)CCCCCCCCCCC(=O)OC (stereo not given) | inactive | – |
| CCC(C)=NO | inactive | – |
| Cc1cc(-n2nc3ccc(Cl)cc3n2)c(O)c(C(C)(C)C)c1 | inactive | – |
| Oc1cccc2ccccc12 | inactive | – |
| CN(C)c1ccc(C(c2ccccc2)c2ccc(N(C)C)cc2)cc1 | – | 20 µM (active) |
| CC[N+](CC)(CC(=O)Nc1c(C)cccc1C)Cc1ccccc1 (tested in a mixture with another compound) | inactive | – |

Read-out: CD40, CD40 (gene 958)
Test: BSK_SAg_CD40: BioMAP Diversity Plus: SAg Assay for CD40 Biomarker Activity (AID 2283088)
Conditions: primary human HUVEC with PBMC; actives raise or lower the signal
Procedure, shortened: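 Human umbilical vein endothelial cells co-cultured with PBMC; CD40 levels measured by ELISA with fluorescence read-out 24 h after chemical dosing. Gain or loss of signal fitted bidirectionally against DMSO baseline.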

| Compound | outcome | AC50 |
| --- | --- | --- |
| CCCCCCC(O)CCCCCCCCCCC(=O)OC (stereo not given) | inactive | – |
| CCC(C)=NO | inactive | – |
| Cc1cc(-n2nc3ccc(Cl)cc3n2)c(O)c(C(C)(C)C)c1 | inactive | – |
| Oc1cccc2ccccc12 | inactive | – |
| CN(C)c1ccc(C(c2ccccc2)c2ccc(N(C)C)cc2)cc1 | – | 14.2 µM (active) |
| CC[N+](CC)(CC(=O)Nc1c(C)cccc1C)Cc1ccccc1 (tested in a mixture with another compound) | inactive | – |
